“And” between values parts separate entries of the source, which are not always exact repeats. Equal values may be shown once. Some compounds were tested as several samples or in several runs, with calls that do not always agree. The source made the active and inactive calls. Unless noted, no rule for the calls is given here.
How the values were obtained:
[1] = liver-stage malaria parasite load reduction – cell-based, known kinase inhibitor set, luminescence, hepatoma host viability (AID 624392); conditions: Plasmodium liver stage in hepatoma cells, luciferase luminescence, concentration not given here; liver cell % of control: measured here: host liver cell viability; parasite % of control: stronger effect = lower value;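 also: infected cells incubated roughly two days before readout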
[2] = altered dexamethasone sensitivity, NF-kB reporter, cell-based, luciferase, IL-1B stimulus (AID 624486); conditions: IL-1B + dexamethasone, luminescence; percent of negative control (+Dex): actives lie on both sides, concentration not given here; z-score: measured here: IL-1B alone, no Dex;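 as to percent of negative control (+Dex): 100% = mean signal of vehicle control wells on the plate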
[3] = C. elegans survival during P. aeruginosa infection – whole organism (AID 651566);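 also: tested at 14 µM; sign flipped so higher z means a lower ratio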; conditions: C. elegans killed by P. aeruginosa, survival ratio
[4] = pro-inflammatory signaling induction in mouse macrophages – cell-based, murine, luminescence (AID 652131); conditions: murine macrophage pro-inflammatory reporter, stronger effect = higher value
[5] = target: Cellular tumor antigen p53 (Homo sapiens) (UniProt P04637); assay: GFP-p53 level modulators in HPV16+ cells – imaging, known kinase inhibitor set, EGFP/DsRed ratio (AID 1053116); conditions: GFP-p53 stability, stronger effect = higher value; EGFP object count: measured here: GFP-p53 positive objects count;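 also: cells exposed to compounds for 24 h at 37 °C before reading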
[6] = inducers of IRF3 signaling, differentiated THP-1 – cell-based, PMA-stimulated THP-1, luminescence (AID 1053176); conditions: PMA-differentiated THP-1, IRF3 reporter luminescence; stronger effect = higher value
[7] = MELAS cybrid and Rieske KO viability enhancers – cell-based, MELAS cybrids, Rieske KO mouse fibroblasts, CellTiter-Glo, primary screen (AID 1508586;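 active = mean z-score across replicates of 1.96 or higher in either the MELAS or the Rieske mutant cell line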;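 also: z relative to plate mean and SD of compound and empty wells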); conditions: low glucose
[8] = MELAS cybrid survival, CellTiter-Glo 48 h, stronger effect = higher value
[9] = Rieske KO mouse fibroblast survival, CellTiter-Glo 72 h

Sequence of Cellular tumor antigen p53 (Homo sapiens) (P04637 whole entry, looked up): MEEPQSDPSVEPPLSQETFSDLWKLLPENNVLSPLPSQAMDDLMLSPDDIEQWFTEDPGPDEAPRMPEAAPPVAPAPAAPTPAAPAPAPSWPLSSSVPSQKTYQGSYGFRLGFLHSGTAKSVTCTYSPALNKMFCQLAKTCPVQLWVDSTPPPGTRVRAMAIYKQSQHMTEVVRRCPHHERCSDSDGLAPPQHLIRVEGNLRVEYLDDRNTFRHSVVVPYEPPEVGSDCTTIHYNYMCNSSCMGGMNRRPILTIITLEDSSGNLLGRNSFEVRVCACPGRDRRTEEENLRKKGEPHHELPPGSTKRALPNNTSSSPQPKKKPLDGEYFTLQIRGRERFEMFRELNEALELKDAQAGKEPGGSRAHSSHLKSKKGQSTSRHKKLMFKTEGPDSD

In the case of `CN(C)CCCn1c(-c2nonc2N)nc2cnccc21`, the liver cell % of control [1] is reported as 105%, the parasite % of control [1] is reported as 124% (inactive) and the percent of negative control (+Dex) [2] is reported as 91% (inactive). The z-score [2] was 0.395, the z-score [3] was 0.105 (inactive) and the z-score [4] was -0.067 (inactive). For the same molecule, the EGFP object count [5] was 3.5, the EGFP/DsRed ratio [5] was 0.0389 (inactive) and the fraction signal [6] was -0.0015 (inactive). The z-score [7, 8] was -0.855 (inactive) and the z-score [7, 9] was -0.298.
With `COc1cc2c(cc1Nc1nc(Nc3ccsc3C(N)=O)c3cc[nH]c3n1)N(C(=O)CN(C)C)CCC2(C)C` the liver cell % of control [1] was 67.7%, the parasite % of control [1] was 290% (inactive) and the percent of negative control (+Dex) [2] was 91% (inactive). For the same molecule, the z-score [2] was -0.245, the z-score [3] was 0.455 (inactive) and the z-score [4] was 2.78 (inactive). For the same molecule, the EGFP object count [5] was 3.5, the EGFP/DsRed ratio [5] was 0.0546 (inactive) and the fraction signal [6] was 0.001 (inactive). For the same molecule, the z-score [7, 8] was 0.737 and the z-score [7, 9] was 2.24.
With `Cc1ccc(C(=O)NC(C)C)cc1-c1ccc(C(=O)NCC2CC2)cc1` the liver cell % of control [1] was 90%, the parasite % of control [1] was 124% (inactive) and the percent of negative control (+Dex) [2] was 94.5% (inactive). The z-score [2] was 1.18, the z-score [3] was 0.505 (inactive) and the z-score [4] was 0.198 (inactive). The EGFP object count [5] was 3, the EGFP/DsRed ratio [5] was 0.0297 (inactive) and the fraction signal [6] was -0.008 (inactive). The z-score [7, 8] was 0.0329 (inactive) and the z-score [7, 9] was 0.189.
For `Cc1c2ccc(N(C)c3ccnc(Nc4cccc(S(N)(=O)=O)c4)n3)cc2nn1C`, the liver cell % of control [1] was 94.3%, the parasite % of control [1] was 100% (inactive) and the percent of negative control (+Dex) [2] was 94% (inactive). For the same molecule, the z-score [2] was 0.455, the z-score [3] was 1 (inactive) and the z-score [4] was -0.277 (inactive). The EGFP object count [5] was 3.5, the EGFP/DsRed ratio [5] was 0.0613 (inactive) and the fraction signal [6] was 0.0015 (inactive). For the same molecule, the z-score [7, 8] was -1.32 (inactive) and the z-score [7, 9] was -0.151.
With `Cc1cccc2c(N=Nc3ccc(S(N)(=O)=O)cc3)c(O)[nH]c12` the liver cell % of control [1] was 89.8%, the parasite % of control [1] was 131% (inactive) and the percent of negative control (+Dex) [2] was 111% (inactive). The z-score [2] was 1.54, the z-score [3] was -0.125 (inactive) and the z-score [4] was -0.036 (inactive). For the same molecule, the EGFP object count [5] was 3.5, the EGFP/DsRed ratio [5] was 0.095 (inactive) and the fraction signal [6] was -0.0075 (inactive). For the same molecule, the z-score [7, 8] was 0.912 (inactive) and the z-score [7, 9] was -0.47.
For `COc1cc(Nc2ncc3c(C)nc(-c4cccc(C(F)(F)F)c4)n3n2)cc(OC)c1OC`, the liver cell % of control [1] was 91.6%, the parasite % of control [1] was 120% (inactive) and the percent of negative control (+Dex) [2] was 59.5% (inactive). The z-score [2] was -3.31, the z-score [3] was 0.325 (inactive) and the z-score [4] was -0.389 (inactive). The EGFP object count [5] was 11, the EGFP/DsRed ratio [5] was 0.172 (inactive) and the fraction signal [6] was 0.005 (inactive). The z-score [7, 8] was 1.04 (inactive) and the z-score [7, 9] was 0.168.
In the case of `COc1cc2ncn(-c3cc(OCc4cccs4)c(C(N)=O)s3)c2cc1OC`, the liver cell % of control [1] is reported as 107%, the parasite % of control [1] is reported as 69% (inactive) and the percent of negative control (+Dex) [2] is reported as 111% (inactive). The z-score [2] was 0.28, the z-score [3] was -0.19 (inactive) and the z-score [4] was -0.264 (inactive). For the same molecule, the EGFP object count [5] was 3.5, the EGFP/DsRed ratio [5] was 0.163 (inactive) and the fraction signal [6] was -0.0075 (inactive). For the same molecule, the z-score [7, 8] was -0.262 (inactive) and the z-score [7, 9] was -0.175.
For `Nc1nc(-c2ccccn2)c(-c2ccc3ncccc3n2)s1`, the liver cell % of control [1] was 94.7%, the parasite % of control [1] was 101% (inactive) and the percent of negative control (+Dex) [2] was 81.5% (inactive). The z-score [2] was -0.74, the z-score [3] was 0.265 (inactive) and the z-score [4] was 4.39 (inactive). The EGFP object count [5] was 4, the EGFP/DsRed ratio [5] was 0.114 (inactive) and the fraction signal [6] was -0.01 (inactive). The z-score [7, 8] was -0.0333 (inactive) and the z-score [7, 9] was -0.22.
With `CNC(=O)c1ncccc1Nc1nc(Nc2cc3c(cc2OC)CCCN3C(=O)CN(C)C)nc2[nH]ccc12` the liver cell % of control [1] was 91.6%, the parasite % of control [1] was 670% (inactive) and the percent of negative control (+Dex) [2] was 99.5% (inactive). The z-score [2] was 0.22, the z-score [3] was 0.02 (inactive) and the z-score [4] was 0.337 (inactive). The EGFP object count [5] was 3, the EGFP/DsRed ratio [5] was 0.0957 (inactive) and the fraction signal [6] was -0.01 (inactive). The z-score [7, 8] was 6.01 (active) and the z-score [7, 9] was 11.9.
For `COC(=O)Nc1nc2ccc(S(=O)(=O)c3ccc(NC(=O)Nc4cc(C(F)(F)F)ccc4F)cc3)cc2[nH]1`, the liver cell % of control [1] was 80%, the parasite % of control [1] was 100% (inactive) and the percent of negative control (+Dex) [2] was 86.5% (inactive). The z-score [2] was 0.105, the z-score [3] was -0.105 (inactive) and the z-score [4] was 2.68 (inactive). The EGFP object count [5] was 1.5, the EGFP/DsRed ratio [5] was 0.00404 (inactive) and the fraction signal [6] was 0 (inactive). The z-score [7, 8] was 0.00101 (inactive) and the z-score [7, 9] was -0.437.
For `CNC(=O)c1sc(-n2cnc3cc(OC)c(OC)cc32)cc1OCc1ccccc1C(F)(F)F`, the liver cell % of control [1] was 124%, the parasite % of control [1] was 77.7% (inactive) and the percent of negative control (+Dex) [2] was 68.5% (inactive). The z-score [2] was -0.645, the z-score [3] was -0.51 (inactive) and the z-score [4] was -0.587 (inactive). For the same molecule, the EGFP object count [5] was 5.5, the EGFP/DsRed ratio [5] was 0.105 (inactive) and the fraction signal [6] was -0.005 (inactive). The z-score [7, 8] was -0.801 (inactive) and the z-score [7, 9] was -0.0583.
For `Cc1nn(C)c2cc(N(C)c3ccnc(Nc4cccc(S(N)(=O)=O)c4)n3)ccc12`, the liver cell % of control [1] was 71.5%, the parasite % of control [1] was 67% (inactive) and the percent of negative control (+Dex) [2] was 82% (inactive). For the same molecule, the z-score [2] was 0.54, the z-score [3] was 0.53 (inactive) and the z-score [4] was 3.14 (inactive). For the same molecule, the EGFP object count [5] was 2, the EGFP/DsRed ratio [5] was 0.0899 (inactive) and the fraction signal [6] was -0.0065 (inactive). The z-score [7, 8] was -0.638 (inactive) and the z-score [7, 9] was 0.0293.
For `COC(=O)Nc1nc2ccc(Oc3cccc(NC(=O)Nc4cc(C(F)(F)F)ccc4F)c3)cc2[nH]1`, the liver cell % of control [1] was 103%, the parasite % of control [1] was 148% (inactive) and the percent of negative control (+Dex) [2] was 104% (inactive). For the same molecule, the z-score [2] was 2.25, the z-score [3] was 1.03 (inactive) and the z-score [4] was 4.52 (inactive). For the same molecule, the EGFP object count [5] was 4, the EGFP/DsRed ratio [5] was 0.18 (inactive) and the fraction signal [6] was -0.0045 (inactive). The z-score [7, 8] was -0.76 (inactive) and the z-score [7, 9] was 0.691.
In the case of `CN1CCC(C(=O)Nc2n[nH]c3nc(-c4ccc(O)cc4)c(Br)cc23)CC1`, the liver cell % of control [1] is reported as 51.2% and 53.8%, the parasite % of control [1] is reported as 292% (inactive) and 294% (inactive) and the percent of negative control (+Dex) [2] is reported as 108% (inactive) and 100% (inactive). For the same molecule, the z-score [2] was -0.82 and -0.48, the z-score [3] was 0.21 (inactive) and -0.175 (inactive) and the z-score [4] was -0.483 (inactive) and -0.641 (inactive). For the same molecule, the EGFP object count [5] was 2.5 and 3, the EGFP/DsRed ratio [5] was 0.0956 (inactive) and 0.0438 (inactive) and the fraction signal [6] was 0.0155 (inactive) and 0.0035 (inactive). For the same molecule, the z-score [7, 8] was -0.719 (inactive) and 2.2 (active) and the z-score [7, 9] was -0.17 and -0.0758.

Reference: PubChem BioAssay
